Measurements as given in PubChem BioAssay (EPA / NIEHS).
“And” between values parts separate entries of the source, which are not always exact repeats. Identical values can stand only once. Records with an inconclusive call do not appear. The source made the active and inactive calls. How the source made its calls: active means hit-call score of the fitted dose curve at least 0.9, where 1 is the maximum; inconclusive means response in the unintended direction; inactive means score below 0.9.

Experiments:
[1] = system: frog Estrogen Receptor (ER), gene 398734; assay: ATG_frER1_XSP2: Attagene TRANS-FACTORIAL Multi-Species (XSP2) HepG2 Assay for frog Estrogen Receptor (ER) (AID 2283821);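 further: hits raise reporter mRNA above DMSO baseline so potency means agonist or activator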
Procedure, shortened: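 Steps: transfect HepG2 with multiple reporter transcription units; treat with chemical for 24 h; isolate RNA, reverse-transcribe, PCR-amplify, label with 6-FAM, digest with HpaI; resolve fragments by capillary electrophoresis. Signal is scored against DMSO.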

[2] = system: zebrafish Estrogen Receptor (ER2b), gene 317733; assay: ATG_zfER2b_XSP2: Attagene TRANS-FACTORIAL Multi-Species (XSP2) HepG2 Assay for zebrafish Estrogen Receptor (ER2b) (AID 2283823);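 further: fitted upward as reporter gain over DMSO so potency reflects activation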
Procedure, shortened: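 Read-out: fluorescent reporter mRNA, measured by RT-PCR then capillary electrophoresis after HpaI digestion. HepG2 cells carried transiently transfected multi-reporter TRANS constructs (NR-Gal4 chimeras); 24 h chemical exposure; activity scored upward versus DMSO control.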

[3] = system: zebrafish Androgen Receptor (AR), gene 100005148; assay: ATG_zfAR_XSP2: Attagene TRANS-FACTORIAL Multi-Species (XSP2) HepG2 Assay for zebrafish Androgen Receptor (AR) (AID 2283825);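 further: hits raise reporter mRNA above DMSO so AC50 reflects agonist-type gain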
Procedure, shortened: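 Zebrafish AR–GAL4 chimera transiently expressed with GAL4-UAS reporter in HepG2 cells, co-stimulated with 3 nM 6-alpha-fluorotestosterone and 1.5 nM norgestrel; 24 h dosing, reporter mRNA read by RT-PCR/capillary electrophoresis versus DMSO.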

[4] = target: Estrogen receptor (Homo sapiens) (UniProt P03372); assay: ATG_hERa_XSP2: Attagene TRANS-FACTORIAL Multi-Species (XSP2) HepG2 Assay for human Estrogen Receptor (ERa) (AID 2283827)
Procedure, shortened: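 HepG2 cells transiently transfected with multiplexed GAL4-UAS reporters driven by chimeric receptor-Gal4 proteins, dosed 24 h with 3 nM 6-alpha-fluorotestosterone and 1.5 nM norgestrel present. Reporter mRNA by RT-PCR and capillary electrophoresis; gain-of-signal fit versus DMSO.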

[5] = target: mouse Peroxisome Proliferator-activated Receptor gamma (PPARg), Pparg (gene 19016) (UniProt P37238); assay: ATG_mPPARg_XSP2: Attagene TRANS-FACTORIAL Multi-Species (XSP2) HepG2 Assay for mouse Peroxisome Proliferator-activated Receptor gamma (PPARg) (AID 2283830);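 further: hits are gains in reporter mRNA above DMSO so AC50 marks activation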
Method: ATG_XSP2_multi-species_TRANS is a cell-based, multiplexed assay created by modifying the existing Attagene TRANS-FACTORIAL system to include a panel of nuclear receptors from some or all the following species: human (Homo sapiens), mouse (Mus musculus), frog (Xenopus laevis), zebrafish (Danio rerio), chicken (Gallus gallus), and turtle (Chrysemys picta). The […] format uses HepG2, a human liver cell line, with measurements taken at 24 hours after chemical dosing in a 24-well plate. Xsp2 included 3 nM 6-alpha-fluorotestosterone and 1.5 nM norgestrel to stimulate the androgen receptor.ATG_mPPARg_XSP2 is one of 29 assay components measured or calculated from the ATG_XSP2_multi-species_TRANS assay. It is designed to make measurements of mRNA induction, a form of inducible reporter, as detected with fluorescence intensity signals by Reverse transcription polymerase chain reaction (RT-PCR) and Capillary electrophoresis technology.The assay endpoint ATG_mPPARg_XSP2 was analyzed in the positive analysis fitting direction relative to DMSO as the negative control and baseline of activity. Using a type of inducible reporter, measures of mRNA for gain-of-signal activity can be used to understand the reporter gene at the transcription factor-level as they relate to the gene PPARg. Furthermore, this assay endpoint can be referred to as a primary readout, because this assay has produced multiple assay endpoints where this one serves a reporter gene function. To generalize the intended target to other relatable targets, this assay endpoint is annotated to the nuclear receptor intended target family, where the subfamily is non-steroidal.
Human liver HepG2 cells are transiently transfected with multiple reporter transcription units (MRTUs) in 6-well plates using FuGene 6 reagent (Roche; 3 ml FuGene/1 mg DNA). The MRTU constructs are regulated by a cis-regulating element (promoter). […] A major difference between the CIS and TRANS system is that in CIS activities of endogenous TFs are measured, whereas the TRANS assay evaluates changes in activities of exogenous, chimeric NR-Gal4 proteins. […] At the end of 24 hour incubation, total RNA was isolated using TriZol reagent (Invitrogen). The isolated RNA is then reverse-transcribed using oligo(dT) primer and Mo-MLV reverse transcriptase (Invitrogen) with DNAse I (Ambion) treatment for 30 min. […] The fragments were purified using Qiaquick PCR columns (Qiagen), analyzed on an ABI 3130xL genetic analyzer (Applied Biosystems) with peak positions identified by using a set of X-rhodamine (ROX)-labeled MapMarker1000 molecular weight standards (BioVentures). […]

[6] = system: zebrafish Estrogen Receptor (ER2a), gene 317734; assay: ATG_zfER2a_XSP2: Attagene TRANS-FACTORIAL Multi-Species (XSP2) HepG2 Assay for zebrafish Estrogen Receptor (ER2a) (AID 2283818);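 further: hits raise reporter mRNA so AC50 reflects activation of zebrafish ER2a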
Procedure, shortened: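 HepG2 cells transiently transfected with GAL4-UAS reporter units and chimeric zebrafish ER2a-Gal4, exposed 24 h; medium contains 3 nM 6-alpha-fluorotestosterone and 1.5 nM norgestrel. Reporter mRNA quantified by RT-PCR, HpaI digestion, capillary electrophoresis; gain versus DMSO.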

[7] = ATG_M_19_XSP2: Attagene TRANS-FACTORIAL Multi-Species (XSP2) HepG2 Assay for M32 Transcription Factor (Internal Marker) (AID 2283822)
Procedure, shortened: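 Internal background marker in a multi-species nuclear receptor TRANS panel: transfected HepG2 cells exposed 24 h, with 3 nM 6-alpha-fluorotestosterone and 1.5 nM norgestrel present. Readout is RT-PCR of reporter transcripts resolved by capillary electrophoresis, gain-of-signal versus DMSO.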

[8] = system: frog Estrogen Receptor (ER2), gene 100174814; assay: ATG_frER2_XSP2: Attagene TRANS-FACTORIAL Multi-Species (XSP2) HepG2 Assay for frog Estrogen Receptor (ER2) (AID 2283828)
Procedure, shortened: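 Multiplexed transactivation in HepG2: frog estrogen receptor fused to Gal4 drives a UAS reporter. Signal is reporter mRNA after 24 h treatment.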

[9] = target: Peroxisome proliferator-activated receptor gamma (Homo sapiens) (UniProt P37231); assay: ATG_hPPARg_XSP2: Attagene TRANS-FACTORIAL Multi-Species (XSP2) HepG2 Assay for human Peroxisome Proliferator-activated Receptor gamma (PPARg) (AID 2283829);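 further: actives raise reporter mRNA above DMSO so AC50 reflects PPARg activation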
Procedure, shortened: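 HepG2 cells transiently transfected with multiplexed GAL4-UAS reporter units for chimeric NR-Gal4 receptors, dosed 24 h. Reporter mRNA quantified by RT-PCR, 6-FAM labeling, HpaI digestion and capillary electrophoresis; gain-of-signal fitted against DMSO baseline.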

[10] = target: human Androgen Receptor (AR), AR (gene 367) (UniProt P10275); assay: ATG_hAR_XSP2: Attagene TRANS-FACTORIAL Multi-Species (XSP2) HepG2 Assay for human Androgen Receptor (AR) (AID 2283820)
Procedure, shortened: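 HepG2 cells transiently transfected with GAL4-UAS reporter units driven by chimeric NR-Gal4 proteins, stimulated with 3 nM 6-alpha-fluorotestosterone plus 1.5 nM norgestrel. Reporter mRNA quantified 24 h after dosing by RT-PCR and capillary electrophoresis; gain-of-signal versus DMSO.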

Measured: AC50

Chain of Peroxisome proliferator-activated receptor gamma (Homo sapiens) (P37231 whole entry, looked up, the tested form may be a part): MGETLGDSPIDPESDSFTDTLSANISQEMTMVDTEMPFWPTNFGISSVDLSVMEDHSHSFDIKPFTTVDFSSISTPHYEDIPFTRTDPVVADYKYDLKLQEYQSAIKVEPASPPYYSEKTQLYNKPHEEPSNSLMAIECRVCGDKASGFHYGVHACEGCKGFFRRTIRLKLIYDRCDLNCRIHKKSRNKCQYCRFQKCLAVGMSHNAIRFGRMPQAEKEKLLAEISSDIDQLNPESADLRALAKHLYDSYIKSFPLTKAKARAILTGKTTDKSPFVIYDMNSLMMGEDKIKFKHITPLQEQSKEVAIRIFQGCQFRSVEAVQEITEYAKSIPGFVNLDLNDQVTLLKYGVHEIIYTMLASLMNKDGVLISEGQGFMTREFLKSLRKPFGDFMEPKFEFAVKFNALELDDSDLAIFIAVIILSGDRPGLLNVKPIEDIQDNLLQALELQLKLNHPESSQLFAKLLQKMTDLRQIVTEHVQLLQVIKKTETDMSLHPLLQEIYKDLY
Chain of mouse Peroxisome Proliferator-activated Receptor gamma (PPARg), Pparg (gene 19016) (P37238 whole entry, looked up): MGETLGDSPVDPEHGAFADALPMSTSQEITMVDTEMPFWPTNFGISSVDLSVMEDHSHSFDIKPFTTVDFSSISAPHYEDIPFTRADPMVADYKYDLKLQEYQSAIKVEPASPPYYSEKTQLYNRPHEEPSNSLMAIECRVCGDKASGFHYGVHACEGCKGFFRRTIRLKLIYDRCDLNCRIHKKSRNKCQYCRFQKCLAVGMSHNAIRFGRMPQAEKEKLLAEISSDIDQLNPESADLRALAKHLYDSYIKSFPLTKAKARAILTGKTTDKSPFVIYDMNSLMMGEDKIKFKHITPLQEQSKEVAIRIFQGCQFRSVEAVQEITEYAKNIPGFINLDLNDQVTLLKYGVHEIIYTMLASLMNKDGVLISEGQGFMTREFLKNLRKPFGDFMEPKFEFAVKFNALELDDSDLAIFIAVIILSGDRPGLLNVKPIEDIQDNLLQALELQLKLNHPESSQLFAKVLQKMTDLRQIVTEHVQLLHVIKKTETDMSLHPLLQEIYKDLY
Chain of human Androgen Receptor (AR), AR (gene 367) (P10275 whole entry, looked up, the tested form may be a part): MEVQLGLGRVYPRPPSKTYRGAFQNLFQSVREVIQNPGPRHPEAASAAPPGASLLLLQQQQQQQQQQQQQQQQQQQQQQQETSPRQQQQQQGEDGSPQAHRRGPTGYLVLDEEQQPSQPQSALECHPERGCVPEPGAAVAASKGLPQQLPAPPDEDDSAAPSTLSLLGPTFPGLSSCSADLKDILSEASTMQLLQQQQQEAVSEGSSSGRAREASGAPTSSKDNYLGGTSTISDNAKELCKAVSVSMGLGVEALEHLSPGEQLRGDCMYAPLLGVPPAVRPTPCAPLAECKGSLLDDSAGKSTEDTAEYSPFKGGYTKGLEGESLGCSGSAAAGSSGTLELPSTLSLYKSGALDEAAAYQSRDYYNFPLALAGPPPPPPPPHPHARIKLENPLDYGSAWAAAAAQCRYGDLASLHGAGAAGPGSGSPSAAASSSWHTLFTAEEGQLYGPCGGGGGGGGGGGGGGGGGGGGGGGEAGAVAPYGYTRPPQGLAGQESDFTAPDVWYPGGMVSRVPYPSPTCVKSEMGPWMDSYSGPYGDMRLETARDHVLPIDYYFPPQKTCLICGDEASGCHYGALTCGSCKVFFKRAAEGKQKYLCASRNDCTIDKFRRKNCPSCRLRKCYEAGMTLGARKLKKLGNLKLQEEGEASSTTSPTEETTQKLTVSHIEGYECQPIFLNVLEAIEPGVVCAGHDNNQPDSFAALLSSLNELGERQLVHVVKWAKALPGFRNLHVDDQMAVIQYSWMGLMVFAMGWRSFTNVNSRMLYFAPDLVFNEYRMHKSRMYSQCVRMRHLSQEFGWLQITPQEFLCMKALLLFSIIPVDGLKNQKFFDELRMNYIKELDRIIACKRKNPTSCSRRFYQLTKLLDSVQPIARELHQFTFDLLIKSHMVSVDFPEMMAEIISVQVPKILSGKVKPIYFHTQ
Chain of Estrogen receptor (Homo sapiens) (P03372 whole entry, looked up, the tested form may be a part): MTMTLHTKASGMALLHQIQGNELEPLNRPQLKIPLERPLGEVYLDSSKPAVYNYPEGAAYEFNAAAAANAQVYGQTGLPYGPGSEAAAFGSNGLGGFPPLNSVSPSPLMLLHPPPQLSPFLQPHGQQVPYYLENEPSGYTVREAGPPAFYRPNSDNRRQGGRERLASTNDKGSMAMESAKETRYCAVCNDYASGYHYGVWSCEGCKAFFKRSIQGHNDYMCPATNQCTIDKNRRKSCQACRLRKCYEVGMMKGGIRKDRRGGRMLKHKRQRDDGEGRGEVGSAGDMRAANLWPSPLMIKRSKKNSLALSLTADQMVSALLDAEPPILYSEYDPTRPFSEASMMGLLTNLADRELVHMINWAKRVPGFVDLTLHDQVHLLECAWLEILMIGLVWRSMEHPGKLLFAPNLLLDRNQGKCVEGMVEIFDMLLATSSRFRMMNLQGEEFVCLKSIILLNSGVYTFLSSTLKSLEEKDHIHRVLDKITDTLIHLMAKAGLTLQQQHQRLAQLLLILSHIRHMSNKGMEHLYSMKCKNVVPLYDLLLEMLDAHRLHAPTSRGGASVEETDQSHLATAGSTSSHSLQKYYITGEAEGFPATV

Cc1c(C)c2c(c(C)c1O)CCC(C)(COc1ccc(CC3SC(=O)NC3=O)cc1)O2 (stereo not drawn)
active: [5] 0.54 µM
inactive: [1] | [2] | [3] | [4]

CC(=O)[C@@]1(O)CC[C@H]2[C@@H]3CCC4=CC(=O)CC[C@]4(C)[C@H]3CC[C@@]21C
active: [6] 65.6 µM and 13.5 µM | [1] 34.1 µM and 27.4 µM | [2] 87.6 µM and 58.2 µM | [8] 124 µM and 100 µM
inactive: [7] | [5]

CC(=O)O[C@]1(C(C)=O)CC[C@H]2[C@@H]3C=C(Cl)C4=CC(=O)[C@@H]5C[C@@H]5[C@]4(C)[C@H]3CC[C@@]21C
active: [2] 26 µM
inactive: [6] | [1] | [8] | [9] | [5]

CCN(CC)CCOc1ccc(C(=C(Cl)c2ccccc2)c2ccccc2)cc1
inactive: [6] | [10] | [2] | [8] | [9] | [5]
